Test results as given in PubChem BioAssay AID777 (Sanford-Burnham Center for Chemical Genomics, 2007).
In all, about 96,000 compounds went through this assay and about 19,000 (20%) were called active.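 How the source made its calls: active means blocking of liver enzyme CYP2C9 beyond about 50% at 5 µM (limit read from the data); inactive means the rest.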 These entries were drawn from the full list.

Each compound was assayed against Cytochrome P450 2C9 (Homo sapiens) (UniProt P11712) (assay: blockers of cytochrome P450 2C9 activity – biochemical, luminescence, ADME assay, primary screen (AID 777)). Details: CYP2C9 Supersomes, luciferin-H conversion, at 5 µM, hits give high values.
Cytochrome P450 2C9 (Homo sapiens), sequence (P11712 whole entry, looked up): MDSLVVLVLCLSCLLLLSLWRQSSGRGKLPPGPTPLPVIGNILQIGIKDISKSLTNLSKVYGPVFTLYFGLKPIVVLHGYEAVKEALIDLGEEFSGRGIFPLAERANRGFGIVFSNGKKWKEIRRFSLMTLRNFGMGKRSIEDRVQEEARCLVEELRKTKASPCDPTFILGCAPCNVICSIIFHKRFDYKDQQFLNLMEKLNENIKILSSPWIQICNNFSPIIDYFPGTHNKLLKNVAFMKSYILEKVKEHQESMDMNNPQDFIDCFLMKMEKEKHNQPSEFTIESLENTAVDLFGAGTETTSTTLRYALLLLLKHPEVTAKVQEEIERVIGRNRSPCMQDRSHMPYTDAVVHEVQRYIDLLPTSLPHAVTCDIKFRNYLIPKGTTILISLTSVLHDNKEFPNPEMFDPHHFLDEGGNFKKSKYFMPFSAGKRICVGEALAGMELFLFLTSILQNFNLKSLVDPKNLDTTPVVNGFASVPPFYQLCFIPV

inhibition, active:
CC(C)OC(=O)C(C#N)c1nc2ccccc2nc1N1CCN(Cc2ccccc2)CC1 (stereo not drawn) 62.6%
O=C1Nc2cc(Cl)c(Cl)cc2N(O)N1c1cc(Cl)cc(Cl)c1 89.3%
Cc1ccc(SCCN2C(=O)NC(C)(C)C2=O)cc1 68.6%
O=C(c1cccs1)N1CCC(c2nc3ccccc3s2)CC1 60.9%
Cc1ccc(SCC(=O)c2cc(C)c(OC(=S)N(C)C)c(C)c2)cc1 58.6%
Cc1ccc(NC(=S)NC(NC(=O)Cc2cccc3ccccc23)C(Cl)(Cl)Cl)cc1 (stereo not drawn) 96.6%
CC(c1ccco1)N(C(=O)Nc1ccccc1)C1CCCCC1 (stereo not drawn) 81.3%
COc1ccc(N2CCN(C(=O)CCc3nc(-c4ccc(C)cc4)no3)CC2)cc1 51.2%
O=C(C(NS(=O)(=O)c1cccc2nsnc12)c1ccccc1)N1CCN(c2ccccn2)CC1 (stereo not drawn) 78.6%
O=C(CC1N=C2c3ccccc3N=C(SCc3ccccc3Cl)N2C1=O)NCc1ccco1 (stereo not drawn) 85.2%
CCCNC(=O)CN(Cc1ccccc1F)S(=O)(=O)c1ccc(C)cc1 74.3%
COc1cc(C2CC(=O)N3CN(Cc4ccccc4)CSC3=C2C#N)ccc1OCc1ccccc1 (stereo not drawn) 86.4%
CC(C)CCNC(=O)C(C)N(C(=O)Cn1nnc(-c2ccc(F)cc2)n1)C1CCCC1 (stereo not drawn) 77.2%

inhibition, inactive:
COc1cc(/C=N/NC(=O)Nc2ccccc2)ccc1OCCOc1ccccc1C 11.2%
O=C(NCCc1ccccc1)/C(=C\c1ccc([N+](=O)[O-])cc1)NC(=O)c1ccccc1 3.8%
O=C(CCSc1ccccc1)NCCSc1ccccn1 41.7%
Cc1cccc(OCc2nnc(SCn3nnc4ccccc4c3=O)o2)c1 35.9%
CC(C)Cc1cc(C(=O)Nc2cc(Br)ccc2O)no1 18.1%
Cc1nn(CC(=O)Nc2ccc3c(c2)nc(CN2CCCCC2)n3C)c(=O)c2ccccc12 16.1%
CC(CNC(=O)c1ccc(Br)o1)NC(=O)c1ccc(Br)o1 (stereo not drawn) 25.6%
COc1ccc(-c2nnc(SCC(=O)c3ccco3)n2-c2ccccc2)cc1 -14.6%
O=C1CC(NNc2ccccc2)C(=O)N1c1cccc(Cl)c1 (stereo not drawn) 0.1%
CCC(=O)Nc1cccc(NC(=O)c2cccnc2)c1 6.5%
CCOc1ccc2[nH]c(=O)c(C(c3nnnn3CCOC)N3CCOCC3)cc2c1 (stereo not drawn) 6.5%
O=C(Cn1nnc(-c2ccccc2)n1)NCc1ccccc1 -11.3%
Cc1ccccc1OC(=O)Cn1c(C(F)(F)F)nc2ccccc21 30.1%
COc1cc(C2C(C(=O)c3ccc(C)o3)=C(O)C(=O)N2CCc2ccccc2)ccc1O (stereo not drawn) 5.2%
Cc1cc(C)cc(N(C(C)C(=O)Nc2c(C)n(C)n(-c3ccccc3)c2=O)S(C)(=O)=O)c1 (stereo not drawn) 16.6%
CN(C)C(=O)c1cc(Br)ccc1Cl -6.9%
CC(C)Cc1ccc(S(=O)(=O)N2CCN(C(=O)c3ccco3)CC2)cc1 17%
Cc1ccc(C)n1-c1ccncc1 40.5%
CC1(C)CC(CC(=O)O)C(=O)O1 (stereo not drawn) 4.1%
O=C(O)CCC(=O)Nc1ccc(N2CCOCC2)cc1 3.7%
CCOC(=O)C1CCN(C(=O)C2CCN(S(=O)(=O)N3CCCC3)CC2)CC1 20.7%
Cc1ccc(/C=N\n2c(-c3ccccc3)n[nH]c2=S)s1 13.6%
CN(C(=O)c1ccccn1)c1nnc(-c2ccccn2)s1 2.1%
CCOC(=O)c1cc2c(ccn2C)n1CC(=O)N1CCC(C)CC1 29.1%
COc1ncnc2sc3c(c12)CCCC3 19.3%
c1ccc(CSc2ncnc3c2sc2nc(N4CCOCC4)c4c(c23)CCCC4)cc1 10.4%
O=C(CCC(=O)OCC(F)(F)C(F)F)NCc1ccccc1 4.8%
CC1=NN(C(C)C)C(=O)C1 12.8%
COc1ccc(C2=NO[C@@H]3C(=O)N(Cc4ccccc4)C(=O)[C@H]23)cc1OC 47%
CC(=O)NC1=NC(=O)CS1 11.7%
COc1ccc(C(=O)Oc2cc(/C=N/NS(=O)(=O)c3ccc(C)cc3)ccc2OC)cc1 29.8%
O=C(Nc1cccc(-c2nc3ncccc3o2)c1)c1ccco1 -2.1%
O=C(c1ccc(Cl)c(Cl)c1)N1CCCC1 7%
c1ccc(CC2CCN(c3nc4ccccc4n4cnnc34)CC2)cc1 20.5%
COc1ccc(C(=O)CSc2n[nH]c(N)n2)cc1 2.8%
CC(=O)N1Cc2ccccc2CC1C(=O)O (stereo not drawn) -18.6%
CCCCN(CC)CCCNC(=O)CS(=O)(=O)Cc1nc(-c2cccc(OC)c2)oc1C -5.6%
Cc1ccc(N2CCN(c3ccc(C)cc3)C2c2ccccn2)cc1 1.3%
O=C(c1cccc(C(=O)N2CCc3ccccc32)n1)N1CCc2ccccc21 8.6%
CC(C)C(NC(=O)OCc1ccccc1)C(=O)OCC(=O)N1C(C)CCCC1C (stereo not drawn) 1.2%
CCC(CC)C(=O)Nc1cc(C(=O)OC)cc(C(=O)OC)c1 9%
CSc1ccccc1-c1nnc(-c2ccc(Cl)cc2)o1 -19.4%
Cc1cccc2cc(C#N)c(N3CCCC3)nc12 -2.2%
CCOC1CS(=O)(=O)CC1OCC (stereo not drawn) -5.4%
COCc1cc(C(C)=O)ccc1OC -37.2%
O=C(OCC(=O)c1cccs1)C1=COCCO1 0.5%
CCCC(=O)Nc1nnc(CC(=O)OCC)s1 -12.8%
O=C(/C=C/c1ccco1)Nc1ccc(Oc2ccccc2)cc1 11.5%
O=C(Cn1cnc2c(nnn2-c2ccccc2)c1=O)N1CCC(Cc2ccccc2)CC1 -30.4%
CCCc1ccc(-c2c(C)sc(NC(=O)c3ccnn3C)c2C#N)cc1 43.6%
